# Sampled rows, rich in hits. Any-hit rate of the full collection: about 7.6%.
# Cy5 interf NS3h: enhances or quenches Cy5 fluorescence in NS3h assay. hit rate 6% among 16,000. Cy5-dT15 DNA with NS3h, fluorescence interference; actives lie on both sides; signal over control mean, under 1 quenches. AID 720488. fluorescence interference ratio at 100 µM;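 active = compound fluorescence over control fluorescence at most 0.8, a quencher, or at least a set upper limit, an enhancer; inactive = ratio between 0.8 and the set upper limit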
# HCV NS3h FP: blocks HCV NS3 helicase binding to DNA. NS3h Cy5-dT15 DNA binding, fluorescence polarization. inhibition, % at 100 µM. hit rate 1.6% among 16,000;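 active = inhibition above the average over every tested compound plus 3 SD, cut at about 40% in these data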
# * = called active by the depositor.
SMILES,Cy5 interf NS3h,HCV NS3h FP
O=C(COc1ccc(Cl)cc1)Nc1cc([N+](=O)[O-])ccc1F,0.88,10
O=C(NCCCO)C(=O)NCc1ccccc1Cl,1.1,6
O=C1NC(=S)N/C1=C/c1ccc(OCc2ccccc2)c(Br)c1,0.98,-4
COc1ccc(Cl)cc1NC(=O)c1cc(Cl)ccc1OC,1.2,6
O=C(Nc1ccccc1)Nc1nnc(SCc2ccccc2F)s1,1.2*,-4
CC1CC/C(=C\C=C\N(C)C)C(=O)/C1=C/C=C/N(C)C (stereo not given),0.72*,28
Cc1ccc(-n2c(=O)c3cc4c(=O)n(-c5ccc(C)c(C)c5)c(=O)c4c(C(=O)c4ccccc4)c3c2=O)cc1C,1.1,10
CC(C)(C)c1ccc(OCC(=O)Nc2cccc(OC(F)(F)F)c2)cc1,1,7
Cc1cc(Cl)ccc1OCC(=O)Nc1ccc(Br)cn1,0.76*,12
CCCCn1c(CN2C(=O)c3ccccc3C2=O)nc2ccccc2c1=O,1,-2
COc1cc(/C=C2\SC(N)=NC2=O)cc(I)c1OCc1ccc(Cl)cc1Cl,1,-13
COc1cc(/C=C2\SC(=S)NC2=O)cc(Br)c1OC,0.97,2
O=C(NCc1ccco1)c1cc2nc(-c3ccccc3)cc(C(F)(F)F)n2n1,1.1,1
Cc1cc(C)cc(N2C(=O)NC(=O)/C(=C\c3ccc(Cl)cc3)C2=O)c1,1.1,14
Cc1ccc(/C=N\NC(=O)c2ccccc2C)cc1,0.79*,11
CCCC(C)NC(=O)c1ccc(C)c([N+](=O)[O-])c1 (stereo not given),1.1,2
C=CCCCC(=O)Nc1ccc(-c2ccc(NC(=O)CCCC=C)cc2)cc1,0.94,8
N/C(Cc1ccc([N+](=O)[O-])cc1)=N/OC(=O)c1cccc(I)c1,1.1,14
COc1cc(NC(=O)COc2ccc3ccccc3c2)cc(OC)c1,1.1,18
Cc1ccc(CNC(=O)C(=O)NCc2ccccc2)cc1,1.2*,9
CC(C1CC1)N(Cc1ccccc1)C(=O)Nc1cccc([N+](=O)[O-])c1 (stereo not given),0.61*,7
COc1ccc(N2C(=O)C3C4C=CC(C4)C3C2=O)cc1 (stereo not given),1.1,0
O=C1NC(=O)N(c2ccc(I)cc2)C(=O)/C1=C\C=C\c1ccco1,0.77*,21
CCOc1cc(OCC)cc(C(=O)Nc2cccc(C(F)(F)F)c2)c1,0.5*,21
COc1cc(C2C(=C(O)c3ccc(F)cc3)C(=O)C(=O)N2c2nncs2)ccc1O (stereo not given),1,5
SMILES,Cy5 interf NS3h,HCV NS3h FP
CCN1C(=O)C(=Cc2ccc(-c3cccc(C(=O)O)c3)o2)C(=O)N(CC)C1=S,1.2*,54*
CC1=NN(c2cccc(C(=O)O)c2)C(=O)/C1=C\c1ccco1,1,27
C=CCc1ccccc1OCCOc1ccc(/C=C2/SC(=S)N(C)C2=O)cc1,0.99,-2
O=C(c1ccccc1)N1CCN(C(=O)c2cnn3c2NC(c2ccc(Br)cc2)CC3C(F)(F)F)CC1 (stereo not given),1.1,17
CCOC(=O)C1=C(C)N=c2s/c(=C/c3ccccn3)c(=O)n2C1c1ccccc1Cl (stereo not given),0.95,28
CC(C)CNC(=O)/C(=C/c1ccc(F)cc1)NC(=O)c1ccccc1,0.95,12
COc1cccc(-n2c(O)c(C(c3ccccn3)c3c(O)n(-c4cccc(OC)c4)c(=O)[nH]c3=O)c(=O)[nH]c2=O)c1,0.93,7
Cc1ccc(/C=C2/NC(=S)NC2=O)s1,1.1,20
CCN(CC)C(=S)SCC(=O)Nc1cc(C)ccc1C,1,16
O=C1NC(=S)N(c2ccc(F)cc2)C(=O)/C1=C/c1ccc(F)cc1,0.65*,8
CN1CCN(c2ccc(/C=C3\Sc4ccccc4C3=O)cc2[N+](=O)[O-])CC1,0.79*,-3
O=C(CCCC(=O)OCC(F)(F)C(F)F)Nc1ccc(F)cc1F,1.1,3
CCCC(=O)NS(=O)(=O)c1ccc(NS(=O)(=O)c2ccc(C)cc2)cc1,1,-1
Cc1ccc(/C=C/C(=O)Nc2ccc(Cl)cc2Cl)o1,0.92,26
CC(C)(C)OC(=O)COc1ccc2cc(-c3nc4ccccc4s3)c(=O)oc2c1,1,-3
O=C(CC1SC(=O)NC1=O)Nc1ccc(C(=O)O)cc1 (stereo not given),1.1,18
O=C(Nc1cc(Cl)cc(Cl)c1)c1ccc(-c2ccc([N+](=O)[O-])cc2)o1,0.96,0
COc1ccc(/C(C)=N\N=C(\C)c2ccc(OC)cc2OC)c(OC)c1,0.67*,16
Cc1ccc2oc(-c3cccc(NC(=O)c4ccc(-c5ccc([N+](=O)[O-])cc5C)o4)c3C)nc2c1,1.1,6
CCc1ccccc1NC(=O)CN(c1ccc(C)cc1)S(C)(=O)=O,1,2
C=CCN1C(=O)/C(=C/c2ccccc2OCc2ccccc2Cl)SC1=S,0.65*,10
O=S(=O)(Nc1ccc(O)cc1)c1ccc(F)cc1,1,1
Cc1ccc(/C=C2/SC(=O)N(c3ccccc3)C2=O)cc1,0.97,18
COC(=O)c1ccc(N2C(=O)c3ccccc3C2=O)cc1,1,-6
Cc1cc([N+](=O)[O-])ccc1NC(=O)c1ccccc1,1,-19
Cc1cccc(N2CCN(C(=S)c3ccc(-c4ccc(Cl)cc4Cl)o3)CC2)c1,1,8

# Assay outcomes deposited in PubChem by Milwaukee Institute for Drug Discovery.
